# Source: PubChem
# Luciferase inh: inhibitors of firefly luciferase. P08659. Potency, µM (top dose mostly 57.1 µM), inactives show at the highest dose activity change, negative = inhibition, hits mostly inhibitors. hit rate 2.2% among 72,000. purified firefly luciferase, luminescence, 8 min; also: nearly all actives have a fitted effect of over 40% in size
#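 Compounds were tested as concentration series (qHTS) against purified P. pyralis luciferase with luciferin and 10 uM ATP in 50 mM imidazole pH 7.2, 50 mM KCl, 7 mM MgCl2, 0.01% Tween 20, 0.05% BSA. Luminescence was read after 8 min at ambient temperature.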
# HADH2 inhib: inhibitors of human HADH2 dehydrogenase; recombinant HADH2, NADH fluorescence, beta-hydroxybutyryl-CoA; Potency, µM (doses to about 57.1 µM), without a hit: at the top dose activity change, negative = inhibition, usual class: inhibitors; hit rate 3.4% among 73,000; also: nearly all actives have a fitted effect of over 60% in size
# Target sequence (Q99714 whole entry, looked up, one chain of several): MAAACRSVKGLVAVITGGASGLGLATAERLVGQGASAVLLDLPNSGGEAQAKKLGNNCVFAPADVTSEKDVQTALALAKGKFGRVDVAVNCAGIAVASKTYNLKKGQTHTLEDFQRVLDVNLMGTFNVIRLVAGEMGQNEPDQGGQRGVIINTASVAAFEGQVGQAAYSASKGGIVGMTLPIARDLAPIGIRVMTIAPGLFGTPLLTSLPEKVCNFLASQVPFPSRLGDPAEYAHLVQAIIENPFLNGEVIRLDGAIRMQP
#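 Read-out: 360 nm excitation, 450 nm emission, kinetic over 4 min. Conditions: His-tagged human HADH2 20 nM, pH 9.0 Tris with Tween-20, 1 mM NAD+, 90 uM beta-hydroxybutyryl-CoA.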
# HSD17B inh: inhibitors of human HSD17B10 dehydrogenase; Q99714; recombinant HSD17B10, NADH fluorescence kinetic; Potency, µM (highest dose often 57.1 µM), inactives show at the highest dose activity change, negative = inhibition, hits mostly inhibitors; hit rate 7.6% among 75,000; AID 893;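 also: the protocol describes HADH2 (HSD17B10) and not the HSD17B4 of the title; nearly all actives have a fitted effect of over 70% in size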
#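 Enzyme plus compound, 15 min room temperature; substrate mix added (NAD+ 1 mM, beta-hydroxybutyryl-CoA 90 uM final); plates read kinetically for NADH fluorescence. HADH2 was His-tagged, E. coli-derived, 20 nM.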
# Bst PK mod: modulators of Bacillus stearothermophilus pyruvate kinase. hit rate 1.2% among 51,000. AID 361. purified pyruvate kinase, luminescence ATP production; ribose 5-phosphate activator present at AC10. Potency, µM; in the data active = potency below about 11 µM; inconclusive = mostly about 12 µM to 25 µM;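 the screen sought inhibitors and activators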;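 also: scaled between full activation by ribose 5 phosphate and full inhibition by luteolin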
# 15-hLO inh: inhibitors of human 15-lipoxygenase (ALOX15). purified 15hLO-1, xylenol orange hydroperoxide absorbance. Potency, µM (highest dose often 57.1 µM), without a hit: at the top dose activity change, negative = inhibition, actives largely listed as inhibitors. hit rate 1.4% among 74,000. AID 887; also: nearly all actives have a fitted effect of over 55% in size
#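 Purified human 15hLO-1 (40 nM) in 25 mM Hepes pH 7.5, 0.01% Triton X-100, preincubated 15 min RT with compound, then 50 uM arachidonic acid for 6 min. Hydroperoxide read by ferrous/xylenol orange, 30 min; 573/405 nm absorbance ratio gave progress.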
# ERK AVP inh: vasopressin-driven ERK pathway inhibition; HEK293-V1b, vasopressin-stimulated pERK AlphaScreen; Potency, µM (titrated, usually from 57.5 µM), for the others: at the top dose activity, negative = inhibition, hits mostly inhibitors; hit rate 0.99% among 72,000; also: nearly all actives have a fitted effect of over 55% in size
#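 qHTS, compounds titrated on V1b-expressing HEK293 cells. Preincubation 30 min at 37C, vasopressin 25 nM for 5 min, lysis 10 min, bead incubation 5 hr at room temperature.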
# An asterisk follows results filed as active; i = inactive; u = inconclusive; x = no result shown; [ ] = remark or other dose. Hits are enriched below; roughly 11% of the tested compounds scored in any of these assays. Unless noted, calls follow the shape of the dose curve; as a rule, active = well fitted curve in the direction sought with a large enough effect; inconclusive = small, poorly fitted or top-dose-only effect, or another doubt; inactive = no such curve, though single readings can be large; an effect the other way counts as inactive or inconclusive. Unless noted, % is scaled to controls: 0 for no effect and ±100 for the full control effect; potency is read from the fitted curve at half-maximal effect.
SMILES,Luciferase inh,HADH2 inhib,HSD17B inh,Bst PK mod,15-hLO inh,ERK AVP inh
CN(Cc1ccccc1)Cc1nc2c(c(=O)n(C)c(=O)n2C)n1CCCc1ccccc1,2.2%,12.3%,5.7%,>57,2.5%,-15.4%
CNC(=O)c1c(N)sc2c1CCCCC2,-8.2%,u,u,x,u,-28.4%
CC(=O)Nc1ccc(C)cc1,x,-3.3%,4.3%,x,-8.5%,5.7%
CCOC(=O)CCNC(=O)Nc1ccc2nc(C)n(Cc3ccc(Cl)cc3)c(=O)c2c1,0.0%,2.5%,31.6µM*,>57,-8.4%,u
COc1ccc(OC(=O)c2cc3ccccc3o2)cc1,7.94µM*,x,x,u,x,x
Cc1ccccc1C(=O)N1CCN(c2ccc(NC(=O)c3ccco3)cc2Cl)CC1,0.8%,0.0%,u,>57,-18.4%,31.6µM*
OCCNCCO,x,30.0%,31.6µM*,x,0.7%,-2.4%
O=C1[C@@H]2[C@H]3[C@H](O)[C@H](O)C/C(=N/OCc4ccccc4)[C@H]3CC[C@H]2C(=O)N1c1ccc(F)cc1F,1.5%[11.4 µM],-12.5%[11.4 µM],3.3%[11.4 µM],x,4.5%[11.4 µM],1.7%[11.5 µM]
CCCn1c(CCC(=O)O)ccc1-c1cccs1,-1.5%,-19.4%,31.6µM*,>57,u,6.2%
COCCNC(=O)CSc1nc2ccc(N3CCOCC3)cc2c(=O)n1CCc1ccccc1,0.0%,31.6µM*,u,>57,-26.4%,-11.5%
CC(=O)Nc1ccc(CN2CCCCCCC2)cc1,x,4.6%,-3.6%,x,5.9%,x
CCN1C(=O)[C@@H]2[C@H]3C(=CC[C@H]2C1=O)C(=O)[C@H]1OC1[C@H]3O (stereo not given in full),-3.4%[11.4 µM],-27.8%[11.4 µM],-9.4%[11.4 µM],x,-1.9%[11.4 µM],28.9%[11.5 µM]
NC(=O)c1oc2ccccc2c1NC(=O)c1nc2ccccc2s1,-8.4%,-15.0%,25.1µM*,>57,-25.6%,21.5%
Cc1ccc(N2C(=O)c3ccc(N)cc3C2=O)cc1,15.8µM*,5.8%,32.5%,x,-9.3%,25.7%
Cc1ccc(-c2cc(C(F)(F)F)n3ncc(C(=O)N4CCN(C)CC4)c3n2)cc1,-1.0%,2.7%[11.4 µM],u,x,-0.5%[11.4 µM],-10.1%
CCCc1cc(N2CCCC2)n2nc(C)c(-c3ccccc3)c2n1,1.4%,31.6µM*,31.6µM*,>57,-2.5%,141.9%
NC(=O)c1cnn2c(C(F)(F)F)cc(-c3ccc(F)cc3)nc12,-2.1%,16.6%,u,2.68*,-5.4%,u
Cc1noc(C)c1C(=O)N1CCC2(CC1)CN(C(=O)Nc1cccc(F)c1)C2,0.5%[11.4 µM],4.5%,7.2%,x,0.2%,-4.4%
C/C(=N/Nc1nc(C)cc(=O)[nH]1)C(=O)O,0.4%[11.4 µM],15.8%[11.4 µM],1.5%[11.4 µM],x,44.6%[11.4 µM],-2.3%[11.5 µM]
O=C(O)CCSc1nc2ccccc2s1,2.9%,u,-1.9%,>57,-1.3%,-10.1%
COc1ccccc1-c1noc(-c2ccco2)n1,20µM*,-3.3%,-7.1%,x,5.0%,-23.8%
O=C(NC1=NCCS1)c1csc2ccccc12,x,u,-9.1%,x,0.3%,x
NC(CCC(=O)N[C@@H](CS)C(=O)NCC(=O)O)C(=O)O (stereo not given in full),x,x,-3.4%,x,u,-8.1%
CCCCCCC/C=C\CCCCCCCCC(=O)O,-2.8%,u,u,x,u,20.7%
O=c1cc(-c2ccccc2)oc2c1ccc1ccccc12,-1.4%[11.4 µM],u,31.6µM*,x,-8.7%[25.6 µM],31.6µM*
CN(Cc1ccco1)c1ccnc(-c2cccc(C#N)c2)n1,-1.7%[2.29 µM],-8.8%,-10.1%,x,-11.5%,-8.6%
N=C1CCC[C@@H]1C(=S)SCCC(N)=O,0.6%[11.4 µM],-3.0%[11.4 µM],-2.0%[11.4 µM],x,-10.7%[11.4 µM],-11.6%[11.5 µM]
COc1ccc(-c2ccc(-c3noc(-c4ccco4)n3)c(OC)n2)cc1,2.4%,u,25.1µM*,>57,-21.7%,18.0%
